The sample as a whole holds a higher share of the strongest signals than the screen did.
Key:
Experiment in all cases: glycan array binding signal (z-score within array); higher = stronger binding
Details in all cases: glycan notation: IUPAC condensed, linker removed
Gal6P(b1-4)GlcNAc = target: Gal6P(b1-4)GlcNAc
How it was run: (§1)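 Negative Z-scores can be read as non-binding. The Z-score is calculated within each array and then averaged across arrays of one protein sequence at different concentrations or buffers and across linkers. Arrays, 3228 in all, were curated from the Consortium for Functional Glycomics database and kept only where the protein sequence was available.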

GalNAc(a1-3)Gal = target: GalNAc(a1-3)Gal
How it was run: as §1

GalNAc(b1-3)Gal = target: GalNAc(b1-3)Gal
How it was run: as §1

[1] = target: GalNAc(b1-3)Gal(a1-4)Gal(b1-4)GlcNAc(b1-3)Gal(b1-4)Glc
How it was run: as §1

[2] = target: GalNAc(b1-4)GlcNAc(b1-2)Man
How it was run: as §1

Glc(b1-4)Glc = target: Glc(b1-4)Glc
How it was run: as §1

[3] = target: GlcNAc(b1-2)Gal(b1-3)GalNAc
How it was run: as §1

[4] = target: GlcNAc(b1-2)[GlcNAc(b1-4)]Man(a1-3)[GlcNAc(b1-4)][GlcNAc(b1-2)[GlcNAc(b1-6)]Man(a1-6)]Man(b1-4)GlcNAc(b1-4)GlcNAc
How it was run: as §1

GlcNAc(b1-3)Gal(b1-4)Glc = target: GlcNAc(b1-3)Gal(b1-4)Glc
How it was run: as §1

[5] = target: GlcNAc(b1-3)Gal(b1-4)GlcNAc(b1-2)Man(a1-3)[GlcNAc(b1-3)Gal(b1-4)GlcNAc(b1-2)Man(a1-6)]Man(b1-4)GlcNAc(b1-4)GlcNAc
How it was run: as §1

[6] = target: GlcNAc(b1-3)Gal(b1-4)GlcNAc(b1-3)Gal(b1-4)GlcNAc(b1-2)[GlcNAc(b1-3)Gal(b1-4)GlcNAc(b1-3)Gal(b1-4)GlcNAc(b1-6)]Man(a1-6)[GlcNAc(b1-3)Gal(b1-4)GlcNAc(b1-3)Gal(b1-4)GlcNAc(b1-2)Man(a1-3)]Man(b1-4)GlcNAc(b1-4)[Fuc(a1-6)]GlcNAc
How it was run: as §1

[7] = target: GlcNAc(b1-3)Gal(b1-4)GlcNAc(b1-3)Gal(b1-4)GlcNAc(b1-3)Gal(b1-4)GlcNAc(b1-3)Gal(b1-4)GlcNAc(b1-2)Man(a1-3)[GlcNAc(b1-3)Gal(b1-4)GlcNAc(b1-3)Gal(b1-4)GlcNAc(b1-3)Gal(b1-4)GlcNAc(b1-3)Gal(b1-4)GlcNAc(b1-2)Man(a1-6)]Man(b1-4)GlcNAc(b1-4)GlcNAc
How it was run: as §1

[8] = target: GlcNAc(b1-3)Gal(b1-4)GlcNAc(b1-3)Gal(b1-4)GlcNAc(b1-3)GalNAc
How it was run: as §1

[9] = target: Neu5Ac(a2-3)Gal(b1-3)GalNAc(b1-3)Gal(a1-4)Gal(b1-4)Glc
How it was run: as §1

[10] = target: Neu5Ac(a2-3)Gal(b1-3)GlcNAc(b1-2)[Neu5Ac(a2-3)Gal(b1-3)GlcNAc(b1-4)]Man(a1-6)[Neu5Ac(a2-3)Gal(b1-3)GlcNAc(b1-2)Man(a1-3)]Man(b1-4)GlcNAc(b1-4)GlcNAc
How it was run: as §1

[11] = target: Neu5Ac(a2-3)Gal(b1-4)GlcNAc(b1-2)Man(a1-3)[Neu5Ac(a2-3)Gal(b1-4)GlcNAc(b1-2)Man(a1-6)]Man(b1-4)GlcNAc(b1-4)[Fuc(a1-6)]GlcNAc
How it was run: as §1

[12] = target: Neu5Ac(a2-3)Gal(b1-4)[Fuc(a1-3)]GlcNAc(b1-2)Man
How it was run: as §1

[13] = target: Neu5Ac(a2-3)Gal(b1-4)[Fuc(a1-3)]GlcNAc(b1-6)[Neu5Ac(a2-3)Gal(b1-3)]GalNAc
How it was run: as §1

[14] = target: Neu5Ac(a2-3)Gal(b1-4)[Fuc(a1-3)]GlcNAc6S
How it was run: as §1

[15] = target: Neu5Ac(a2-6)Gal(b1-4)GlcNAc
How it was run: as §1

[16] = target: Neu5Ac(a2-6)Gal(b1-4)GlcNAc(b1-2)Man(a1-3)[Gal(b1-4)GlcNAc(b1-2)Man(a1-6)]Man(b1-4)GlcNAc(b1-4)GlcNAc
How it was run: as §1

[17] = target: Neu5Ac(a2-6)Gal(b1-4)GlcNAc(b1-2)Man(a1-3)[Neu5Ac(a2-6)Gal(b1-4)GlcNAc(b1-2)Man(a1-6)]Man(b1-4)GlcNAc(b1-4)[Fuc(a1-6)]GlcNAc
How it was run: as §1

[18] = target: Neu5Ac(a2-6)Gal(b1-4)GlcNAc(b1-3)Gal(b1-4)GlcNAc(b1-3)Gal(b1-4)GlcNAc(b1-2)Man(a1-3)[Neu5Ac(a2-6)Gal(b1-4)GlcNAc(b1-3)Gal(b1-4)GlcNAc(b1-3)Gal(b1-4)GlcNAc(b1-2)Man(a1-6)]GalNAc
How it was run: as §1

[19] = target: Neu5Ac(a2-6)Gal(b1-4)GlcNAc(b1-3)[Neu5Ac(a2-6)Gal(b1-4)GlcNAc(b1-6)]GalNAc
How it was run: as §1

[20] = target: Neu5Ac(a2-8)Neu5Ac(a2-3)Gal(b1-3)GalNAc(b1-4)[Neu5Ac(a2-8)Neu5Ac(a2-3)]Gal(b1-4)Glc
How it was run: as §1

[21] = target: Neu5Ac(a2-8)Neu5Ac(a2-3)[Gal(b1-3)GalNAc(b1-4)]Gal(b1-4)Glc
How it was run: as §1

[22] = target: Neu5Ac(b2-6)Gal(b1-4)GlcNAc
How it was run: as §1

[23] = target: Neu5Gc(a2-8)Neu5Gc(a2-3)Gal(b1-4)GlcNAc(b1-3)Gal(b1-4)GlcNAc
How it was run: as §1

B1: Agalectin (Anopheles gambiae) (protein)
chain: MSNRPFTAKFPRYPENGDEVFIRGKLKDDAKSFSVNFCLPRPAQVAEHQTPPYIALHFKTIYDERDDTSRVVLNWKNLQWQQEEVLDNYWHVDRSQTFRVVFRLHEDCIKVFVNSVDHPPDYQFPVQLPLDQIESIELWDDVEHVEEISFRYDNGNSY
Gal6P(b1-4)GlcNAc
  glycan array binding signal (z-score): -0.335
GalNAc(a1-3)Gal
  glycan array binding signal (z-score): -0.221
GalNAc(b1-3)Gal
  glycan array binding signal (z-score): -0.678
[1]
  glycan array binding signal (z-score): 0.038
[2]
  glycan array binding signal (z-score): 0.499
Glc(b1-4)Glc
  glycan array binding signal (z-score): -0.613
[3]
  glycan array binding signal (z-score): -1.34
[4]
  glycan array binding signal (z-score): -0.389
GlcNAc(b1-3)Gal(b1-4)Glc
  glycan array binding signal (z-score): -0.291
[5]
  glycan array binding signal (z-score): -0.912
[6]
  glycan array binding signal (z-score): 3.5
[7]
  glycan array binding signal (z-score): 3.07
[8]
  glycan array binding signal (z-score): -0.362
[9]
  glycan array binding signal (z-score): 0.518
[10]
  glycan array binding signal (z-score): 0.945
[11]
  glycan array binding signal (z-score): -0.933
[12]
  glycan array binding signal (z-score): 0.193
[13]
  glycan array binding signal (z-score): 3.95
[14]
  glycan array binding signal (z-score): 3.86
[15]
  glycan array binding signal (z-score): 0.241
[16]
  glycan array binding signal (z-score): -0.321
[17]
  glycan array binding signal (z-score): 5.84
[18]
  glycan array binding signal (z-score): 2.96
[19]
  glycan array binding signal (z-score): -0.501
[20]
  glycan array binding signal (z-score): 0.647
[21]
  glycan array binding signal (z-score): -0.464
[22]
  glycan array binding signal (z-score): -0.879
[23]
  glycan array binding signal (z-score): 0.981

— the supplement of paper PMC8728848
